Results reported in PubChem BioAssay.
Active and inactive are the calls of the source. Unless noted, no rule for the calls is given here.

Columns and labels:
[1] = compound effects on lung adenocarcinoma cell viability – A549, calcein-AM fluorescence, 48 h, basal, profiling panel (AID 1162); conditions: higher = more signal; also: test concentration not given here
[2] = compound effects on differentiated 3T3-L1 adipocyte viability – cell-based, 3T3-L1 adipocytes, calcein-AM fluorescence, 48 h, basal, profiling panel (AID 1163); conditions: 3T3-L1 adipocytes viability, higher = more signal; also: test concentration not given here
[3] = compound effects on hepatocellular carcinoma cell viability – HepG2, calcein-AM fluorescence, 48 h, basal, profiling panel (AID 1164); conditions: higher = more signal; also: test concentration not given here
[4] = compound effects on multiple myeloma cell viability – MM1S, calcein-AM fluorescence, 48 h, basal, profiling panel (AID 1165); conditions: higher = more signal; also: test concentration not given here
[5] = calcein-AM signal in unstimulated myeloma cells – cell-based, calcein-AM fluorescence, 48 h, PK04 Diversity Set, profiling panel (AID 1166); conditions: RPMI8226 myeloma viability, higher = more signal;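 also: cells grown under basal conditions without added stimulus; test concentration not given here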
[6] = JC-1 mitochondrial signal, unstimulated HepG2 cells – cell-based, JC-1 fluorescence, 24 h, 100 nL compound, profiling panel (AID 1167); conditions: HepG2 mitochondrial potential, higher = more signal; also: test concentration not given here
[7] = JC-1 mitochondrial signal, unstimulated adipocytes – cell-based, JC-1 fluorescence, 3T3-L1 adipocytes, 24 h, 100 nL compound, profiling panel (AID 1168); conditions: JC-1 mitochondrial fluorescence, higher = more signal, called active from +8 up or from −8 down; also: test concentration not given here
[8] = JC-1 mitochondrial signal, unstimulated myeloma cells – cell-based, JC-1 fluorescence, RPMI8226, 24 h, 100 nL compound, profiling panel (AID 1169); conditions: JC-1 mitochondrial potential fluorescence, higher = more signal; also: test concentration not given here
[9] = JC-1 mitochondrial signal, unstimulated MM1S myeloma – cell-based, JC-1 fluorescence, 24 h, 100 nL compound, profiling panel (AID 1170); conditions: MM1S mitochondrial potential, higher = more signal; also: test concentration not given here
[10] = resazurin metabolic signal in A549 cells – cell-based, resazurin fluorescence, 24 h, PK04 Diversity Set, profiling panel (AID 1171); conditions: A549 viability, higher = more signal, called active from +8 up or from −8 down; also: test concentration not given here
[11] = resazurin metabolic signal in HepG2 cells – cell-based, resazurin fluorescence, 24 h, PK04 Diversity Set, profiling panel (AID 1172); conditions: HepG2 viability, higher = more signal; also: test concentration not given here
[12] = budding yeast growth changes without added modifier – OD600, strain BY4716, 24 h, basal condition, primary screen (AID 1173); conditions: S. cerevisiae BY4716 growth, OD600, 24 h; higher = more signal, called active from +8 up or from −8 down
[13] = viability profiling in MM1S myeloma cells – cell-based, resazurin fluorescence, basal, 24 h, PK04 Diversity Set, profiling panel (AID 1174); conditions: higher = more signal, called active from +8 up or from −8 down; also: test concentration not given here
[14] = target: Dihydroorotate dehydrogenase (quinone), mitochondrial (Plasmodium falciparum (isolate 3D7)) (UniProt Q08210); assay: inhibition of P. falciparum DHODH – biochemical, C-terminal His tag, absorbance 600 nm, primary screen (AID 1175); conditions: PfDHODH enzyme, DCIP absorbance 600 nm; higher = more signal, called active from +8 up or from −8 down;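 also: recombinant parasite enzyme with a five histidine tag at its C terminus; test concentration not given here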
[15] = inhibition of PAO1 biofilm formation – strain PAO1, LB-PBS medium, absorbance 600 nm, primary screen (AID 1176); also: test concentration not given here; conditions: P. aeruginosa PAO1 growth/biofilm, A600, 12 h; higher = more signal
[16] = growth modulation of vineyard yeast isolate – strain RM11-1a, OD600, basal, 24 h, primary screen (AID 1177);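 also: cultures grown under basal conditions with no added stressor; test concentration not given here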; conditions: S. cerevisiae RM11-1a growth, OD600, 24 h; higher = more signal, called active from +8 up or from −8 down
[17] = growth of efflux-deficient E. coli DRC39 – strain DRC39, OD650, 24 h, E. coli filamentation inducers, primary screen (AID 1178);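 also: growth measured as culture turbidity by optical density at 650 nm; test concentration not given here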; conditions: E. coli DRC39 acrAB, higher = more signal, called active from +8 up or from −8 down
[18] = growth of efflux-deficient E. coli DRC39 – strain DRC39, OD650, 48 h, E. coli filamentation inducers, primary screen (AID 1179);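 also: screen aims at cell division blockers that make cells filament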; conditions: E. coli DRC39 delta-acrAB growth, higher = more signal, called active from +8 up or from −8 down
[19] = viability profiling in RPMI8226 myeloma cells – cell-based, resazurin fluorescence, basal, 24 h, PK04 Diversity Set, profiling panel (AID 1180); conditions: higher = more signal;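 also: RPMI8826 multiple myeloma cell line at 5000 cells per well; test concentration not given here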
[20] = target: E3 ubiquitin-protein ligase XIAP (Homo sapiens) (UniProt P98170); assay: small molecules binding XIAP protein – biophysical, small-molecule microarray, fluorescence 635 nm, primary screen (AID 1181); conditions: higher = more signal;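 also: score merges 667 nm emission and signal to noise over triplicate slides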
Chain of E3 ubiquitin-protein ligase XIAP (Homo sapiens) (P98170 whole entry, looked up): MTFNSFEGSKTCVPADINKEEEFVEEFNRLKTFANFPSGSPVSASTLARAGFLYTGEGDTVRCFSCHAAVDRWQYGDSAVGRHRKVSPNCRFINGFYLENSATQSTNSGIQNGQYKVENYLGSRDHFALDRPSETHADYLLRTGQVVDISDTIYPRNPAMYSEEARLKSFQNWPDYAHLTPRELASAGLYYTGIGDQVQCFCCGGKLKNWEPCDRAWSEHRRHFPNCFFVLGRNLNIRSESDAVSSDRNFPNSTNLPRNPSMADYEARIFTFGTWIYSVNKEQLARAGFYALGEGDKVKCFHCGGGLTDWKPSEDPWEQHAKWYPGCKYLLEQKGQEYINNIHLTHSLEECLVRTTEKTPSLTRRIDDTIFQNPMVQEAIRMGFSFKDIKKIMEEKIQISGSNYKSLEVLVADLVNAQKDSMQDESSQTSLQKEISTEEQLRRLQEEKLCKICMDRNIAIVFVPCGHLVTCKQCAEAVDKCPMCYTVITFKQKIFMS

Chain of Dihydroorotate dehydrogenase (quinone), mitochondrial (Plasmodium falciparum (isolate 3D7)) (Q08210 whole entry, looked up): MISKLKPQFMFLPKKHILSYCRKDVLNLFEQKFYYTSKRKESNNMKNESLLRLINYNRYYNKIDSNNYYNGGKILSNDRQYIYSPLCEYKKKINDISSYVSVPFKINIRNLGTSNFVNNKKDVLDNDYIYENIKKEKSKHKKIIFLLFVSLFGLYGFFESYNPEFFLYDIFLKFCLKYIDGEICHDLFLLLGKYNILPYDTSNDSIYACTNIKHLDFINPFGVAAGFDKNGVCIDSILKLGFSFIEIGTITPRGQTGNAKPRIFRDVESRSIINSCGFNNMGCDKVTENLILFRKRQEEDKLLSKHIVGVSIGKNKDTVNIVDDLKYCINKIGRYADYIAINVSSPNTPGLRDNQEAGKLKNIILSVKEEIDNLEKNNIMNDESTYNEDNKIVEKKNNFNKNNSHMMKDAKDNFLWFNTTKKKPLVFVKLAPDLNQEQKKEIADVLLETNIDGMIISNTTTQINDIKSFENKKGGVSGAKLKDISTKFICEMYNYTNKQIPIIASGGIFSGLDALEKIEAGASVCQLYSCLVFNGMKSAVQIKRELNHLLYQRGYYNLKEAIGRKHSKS

Compound	z-score [1]	z-score [2]	z-score [3]	z-score [4]	z-score [5]	z-score [6]	z-score [7]	z-score [8]	z-score [9]	z-score [10]	z-score [11]	z-score [12]	z-score [13]	composite z-score [14]	z-score [15]	z-score [16]	z-score [17]	z-score [18]	z-score [19]	composite z-score [20]
COc1cccc([C@@H]2Oc3ccc(OC)cc3C(=O)[C@H]2O)c1	0.0549	0.856	-2.24	-2.89	-2.25	-2.31	-0.0174 (inactive)	1.04	-0.27	-0.214 (inactive)	0.115	-8.27 (active)	0.0409 (inactive)	-2.73 (inactive)	-0.364 (inactive)	-0.55 (inactive)	-1.47 (inactive)	-2.37 (inactive)	0.329	-0.0773
CON=Cc1ccc(C(=O)N2[C@H](c3ccc(C)cc3)[C@@H](C)CC[C@H]2C(=O)OC)cc1	0.281	0.0609	-0.296	0.336	0.0411	0.129	0.345 (inactive)	0.344	1.07	1.03 (inactive)	0.259	-2.35 (inactive)	0.37 (inactive)	0.442 (inactive)	-0.066 (inactive)	-0.308 (inactive)	0.743 (inactive)	0.0138 (inactive)	0.589	-0.0559
COC(=O)[C@@H]1CC[C@H](C)[C@@H](c2ccc(C)cc2)N1C(=O)c1ccc(C=NOC[C@@H](C)[C@H](OCc2ccccc2)C(C)C)cc1	0.188	0.903	2.13	-0.168	-0.0791	1.6	-0.483 (inactive)	-0.998	-1.01	-1.19 (inactive)	-0.625	-2.56 (inactive)	-0.795 (inactive)	-0.869 (inactive)	-1.16 (inactive)	-2.18 (inactive)	0.413 (inactive)	-1.07 (inactive)	-0.987	-0.135
CC(C)=NOC[C@@H](C)[C@H](OCc1ccccc1)C(C)C	0.108	0.311	-0.0481	-0.313	-0.556	-0.0858	0.0392 (inactive)	-0.279	0.503	-0.557 (inactive)	-0.593	0.201 (inactive)	-0.572 (inactive)	0.444 (inactive)	-0.115 (inactive)	0.536 (inactive)	-0.161 (inactive)	-0.339 (inactive)	0.887	0.0077
CO[C@H]1COC(=O)CCC[C@@H](C)[C@H](OC)COC(=O)[C@@H]2CCCN2C(=O)CC=C[C@@H]1C	-0.395	0.376	0.308	0.149	-0.193	-0.0779	-0.0693 (inactive)	-0.0032	-0.87	-0.186 (inactive)	-0.145	-0.723 (inactive)	0.435 (inactive)	-0.44 (inactive)	-1.04 (inactive)	-1.04 (inactive)	-0.367 (inactive)	-0.459 (inactive)	0.826	-0.135
COC(=O)CC=C[C@@H](C)[C@@H](C=NOCC[C@@H]1C=C[C@H](OC(C)=O)[C@@H](COC(C)=O)O1)OC	1.29	-0.0264	0.436	-0.616	0.238	-0.514	-0.43 (inactive)	-0.133	-0.324	-0.393 (inactive)	-0.269	0.557 (inactive)	-0.104 (inactive)	0.558 (inactive)	-0.242 (inactive)	0.47 (inactive)	0.157 (inactive)	0.138 (inactive)	-0.325	0.0506
CC(C)CON=C1C[C@@H](O)[C@@H](O)[C@@H]2[C@@H]3C(=O)N(c4cccc(Oc5ccccc5)c4)C(=O)[C@@H]3CC[C@@H]12	1.52	0.797	0.626	-0.779	0.0135	0.291	0.411 (inactive)	0.615	-1.78	-0.908 (inactive)	-0.271	-1.81 (inactive)	-1.5 (inactive)	-1.71 (inactive)	0.659 (inactive)	-1.86 (inactive)	-0.321 (inactive)	-0.791 (inactive)	-0.0778	0.125
COc1ccc(O[C@H]2C=C[C@@H](c3ccccc3)O[C@@H]2CON=C(C)C)cc1	0.124	-0.556	-0.462	-1.53	-0.372	-1.18	0.148 (inactive)	0.472	-0.867	0.0001 (inactive)	0.163	-0.964 (inactive)	-0.253 (inactive)	0.271 (inactive)	0.936 (inactive)	0.267 (inactive)	0.366 (inactive)	-1.8 (inactive)	0.224	0.511
CCOC(=O)[C@H](CC(C)C)NC(=O)CCC1CC(OC(=O)NCc2ccc3c(c2)OCO3)CC2(CCCC(COC(=O)NCCCN3CCCC3=O)O2)O1 (stereo not given in full)	0.526	-0.268	-0.106	-0.181	0.514	0.553	0.875 (inactive)	-0.838	-0.328	0.142 (inactive)	0.217	-1.17 (inactive)	0.595 (inactive)	-1.42 (inactive)	0.38 (inactive)	0.564 (inactive)	0.877 (inactive)	0.0512 (inactive)	1.24	-0.145
